# In PubChem BioAssay (NCATS):
# Records with an inconclusive call do not appear. Active and inactive are the calls of the source. Unless noted, calls come from the whole dose curve; as a rule, active = well fitted curve in the direction sought with a large enough effect; inconclusive = small, poorly fitted or top-dose-only effect, or another doubt; inactive = no such curve, though single readings can be large; an effect the other way counts as inactive or inconclusive. Non-standard residues stand in square brackets, D forms with d. Residues, ends and D or L forms follow the SMILES beside them. *: point of attachment. Nva = CCC[C@H](N)C(=O)O; Cbz = O=C(OCc1ccccc1)*
# Tests used:
# [1] = qHTS profiling of the MIPE4 collection as inhibitors of Plasmodium falciparum (3D7) proliferation (AID 743344; call rule not given here;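 note: scaled between DMSO vehicle wells and 0.29 µM artemisinin as full inhibition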); conditions: P. falciparum 3D7 in erythrocytes, SYBR Green DNA fluorescence, 72 h; at 28.5 µM unless noted
# In short: (§1)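 Parasite DNA was quantified by SYBR Green I fluorescence (ex 485, em 535 nm) after overnight lysis in saponin/Triton buffer at room temperature. Cultures at 0.3% parasitemia and 2.5% hematocrit were first exposed to compound for 72 h at 37 C; signals were normalised to artemisinin (0.29 uM) and vehicle wells.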
# [2] = qHTS profiling of the MIPE4 collection as inhibitors of Plasmodium falciparum (DD2) proliferation (AID 743345; call rule not given here); conditions: P. falciparum Dd2 in erythrocytes, SYBR Green DNA, 72 h; at 28.5 µM unless noted
# In short: as §1
# [3] = qHTS profiling of the MIPE4 collection as inhibitors of Plasmodium falciparum (DD2) proliferation (Rep 2) (AID 743346; call rule not given here); conditions: P. falciparum Dd2 in erythrocytes, SYBR Green DNA, 72 h; at 28.5 µM unless noted
# In short: as §1
# [4] = qHTS profiling of the MIPE4 collection as inhibitors of Plasmodium falciparum (HB3) proliferation (AID 743347; call rule not given here;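 note: plate controls were DMSO vehicle wells for no effect and artemisinin wells for full effect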); conditions: P. falciparum HB3 in erythrocytes, SYBR Green DNA, 72 h; at 28.5 µM unless noted
# In short: as §1
# [5] = High-throughput drug toxicity screening in the BPDCN cell line Cal-1 (AID 1224825; call rule not given here); conditions: Cal-1 BPDCN cell viability, qHTS; at 45.8 µM (top of the series) unless noted
# In short: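 CellTiter-Glo luminescence after 48 h compound exposure; percent activity scaled with DMSO as 100% and bortezomib (9.2 uM final) as 0%. Cal-1 cells seeded at 500/well in RPMI, 10% FBS, no phenol red.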
# [6] = qHTS assay for measurement of the activity of small molecule inhibitors on Zika virus induced Caspase-3 activity in human astrocytoma cells (AID 1224859);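 note: plate controls were ZIKV-infected untreated cells for no effect and uninfected cells for full effect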
# In short: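 SNB-19 astrocytoma cells, 250/well, pretreated 1 h with compounds, then Zika virus at 2 FFU/cell for 6 h at 37 C; Caspase-Glo 3/7 luminescence after 30 min; percent inhibition normalised to uninfected and infected controls.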
# [7] = qHTS Screen of the MIPE 4.0 Collection Against Ewings Sarcoma (RDES) (AID 1259252); note: nearly all actives have a fitted effect of over 35% in size; note: potency is the fitted concentration of half-maximal effect
# In short: (§2)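 Log-phase cells in RPMI with 5% FBS attached for 4 h, then received compounds as a titration for 48 h at 37C, 5% CO2. Viability was read by CellTiter-Glo luminescence and normalized to DMSO and no-cell wells.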
# [8] = qHTS Screen of the MIPE 4.0 Collection Against Ewings Sarcoma (TC71) (AID 1259253); note: nearly all actives have a fitted effect of over 40% in size; note: potency is the fitted concentration of half-maximal effect
# In short: as §2
# [9] = qHTS Screen of the MIPE 4.0 Collection Against Ewings Sarcoma (EW8) (AID 1259255); note: nearly all actives have a fitted effect of over 35% in size; note: potency is the fitted concentration of half-maximal effect;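 for viability: 100% = DMSO-treated cells and 0% = medium-only wells without cells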
# In short: as §2
# [10] = qHTS assay for measurement of the activity of small molecule inhibitors on Zika virus induced Caspase-3 activity in human iPSC derived neural progenitor cells (hNPCs) (AID 1224857); note: % of control where 0% means no effect; nearly all actives have a fitted effect of over 65% in size
# In short: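 Human iPSC-derived neural progenitor cells pretreated 1 hr with compounds, then infected with Zika virus (2 FFU/cell) for 6 hours at 37 C. Caspase-3/7 measured by Caspase-Glo luminescence; % inhibition calculated from induction scaled to uninfected (0%) and infected (100%) wells.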
# [11] = qHTS Assay for Identifying Gametocytocidal Compounds (AID 743244);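 note: % is set by controls: 0 for no effect and ±100 for the full control effect; actives lower the fluorescent signal which means gametocytes are killed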; conditions: P. falciparum 3D7 stage III-V gametocytes, alamarBlue, 72 h; max response: stronger effect = lower value
# In short: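 Stage III-V P. falciparum 3D7 gametocytes, 20,000 per well, were exposed to compounds for 72 h at 37C, 5% CO2. AlamarBlue was then added for 24 h and viability was read as fluorescence at Ex 525/Em 598 nm.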
# [12] = qHTS profiling for inhibitors of Plasmodium falciparum (3D7) proliferation (AID 743322; call rule not given here;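 note: infected erythrocytes exposed to compound for 72 h before lysis; 100% = DMSO vehicle wells and 0% = 0.29 µM artemisinin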); conditions: P. falciparum 3D7 proliferation; at 28.7 µM (top of the series)
# In short: as §1
# [13] = qHTS profiling for inhibitors of Plasmodium falciparum (DD2) proliferation (AID 743323; call rule not given here); conditions: lower = more inhibition; at 28.7 µM (top of the series)
# In short: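 1536-well qHTS; infected RBCs 0.3% parasitemia/2.5% Hct final; cpd 72 h 37 C 5% CO2; lysis buffer + SYBR Green I, o/n RT dark; FI 485/535; norm. to 0.29 uM artemisinin and DMSO, plate-stack corrected.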
# [14] = qHTS profiling for inhibitors of Plasmodium falciparum (HB3) proliferation (AID 743324); conditions: Plasmodium falciparum HB3 blood-stage proliferation; at 28.7 µM (top of the series);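 note: 100% = DMSO vehicle wells and 0% = artemisinin-treated control wells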
# In short: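 SYBR Green fluorescence (485 ex/535 em) of lysed cultures, incubated overnight at room temperature in the dark, quantifies parasite DNA. Infected erythrocytes at 0.3% parasitemia and 2.5% hematocrit were exposed 72 h; values normalized to DMSO and 0.29 uM artemisinin controls.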
Compound,"parasite growth, % of DMSO control [1] [%]","parasite growth remaining, % of DMSO control (lower = more inhibition) [2] [%]","parasite growth, % of control (lower = inhibition) [3] [%]","growth, % of control [4] [%]",viability (% of control) [5],Potency [6],Potency [7],Potency [8],Potency [9],Potency [10],max response [11],remaining parasite growth % (stronger effect = lower value) [12] [%],"activity, percent of control [13] [%]","remaining proliferation (% of control), lower = more inhibition [14] [%]"
Nc1nc(=O)n([C@H]2C[C@H](O)[C@@H](CO)O2)cc1F,99.5,95.7,85.7,107,35.3%,inactive,0.0469 µM (active),0.0935 µM (active),0.0662 µM (active),,,,,
COc1cc(N2CCC(C(N)=O)CC2)ccc1Nc1nc(N)c(Cl)c(Nc2ccccc2S(=O)(=O)C(C)C)n1,38.7,37.8,35.9,53.9,10.6%,inactive,1.05 µM (active),16.6 µM (active),20.9 µM (active),inactive,,,,
Nc1ccn(C[C@@H](CO)OCP(=O)(O)O)c(=O)n1,,,,,98.1% [at 23.2 µM],inactive,inactive,inactive,inactive,inactive,0.0749% (inactive),,,
c1cncc(CN2CCC(n3ncc4c(N5CCOCC5)nc(-c5ccc6[nH]ccc6c5)nc43)CC2)c1,4.76,,18.3,8.55,9.02%,inactive,13.2 µM (active),13.2 µM (active),6.62 µM (active),inactive,,,,
Cc1ccc(O)c(C(CCN(C(C)C)C(C)C)c2ccccc2)c1 (stereo unspecified),11.8,,10.4,,103%,inactive,inactive,inactive,inactive,inactive,,,,
CC(=O)[C@]1(O)Cc2c(O)c3c(c(O)c2[C@@H](O[C@H]2C[C@H](N)[C@@H](O)[C@H](C)O2)C1)C(=O)c1ccccc1C3=O,27.7,,49,11.5,4.63%,inactive,0.059 µM (active),0.0372 µM (active),0.0187 µM (active),inactive,,,,
CC(=O)N[C@H]1[C@@H]([C@H](O)[C@H](O)CO)OC(C(=O)O)=C[C@@H]1N=C(N)N,,,,,124%,inactive,inactive,inactive,inactive,,,,,
CC(C)C[C@H](NC(=O)CNC(=O)c1cc(Cl)ccc1Cl)B1OC(=O)CC(CC(=O)O)(C(=O)O)O1 (stereo partly specified),4.74,7.15,7.43,8.02,3.61%,inactive,0.235 µM (active),0.235 µM (active),0.118 µM (active),inactive,,,,
COc1ccnc2[nH]cc(C(=O)C(=O)N3CCN(C(=O)c4ccccc4)C[C@@H]3C)c12,81,98,86.4,99.1,119%,inactive,inactive,2.64 µM (active),inactive,inactive,,,,
CCCCCCCCc1ccc(CCC(N)(CO)CO)cc1,9.21,14.6,24.2,4.09,3.28%,inactive,23.5 µM (active),20.9 µM (active),20.9 µM (active),inactive,,,,
CCc1nc(-c2cccc(C)c2)c(-c2ccnc(NC(=O)c3ccccc3)c2)s1,21.9,47.6,,29.7,25.7%,inactive,14.8 µM (active),18.7 µM (active),20.9 µM (active),inactive,,,,
CN(C)CCN1C(=O)c2cccc3cc(N)cc(c23)C1=O,18.3,12.6,10.8,9.26,4.08%,inactive,16.6 µM (active),14.8 µM (active),1.66 µM (active),inactive,,,,
C=C1C[C@@]2(O)O[C@@]3(C[C@H]2C(C)C)[C@H](C)CC[C@H]13,,,,,101%,inactive,inactive,inactive,inactive,inactive,,,,
CC1=C(C(=O)Nc2cc3cn[nH]c3cc2F)C(c2ccc(Cl)cc2F)N=C(c2ccnc(Cl)c2)N1 (stereo unspecified),13.2,36.2,21.1,10.9,3.35%,inactive,18.7 µM (active),14.8 µM (active),26.4 µM (active),,,,,
Cc1cc(Nc2ncc3c(n2)N(C)C(=O)N(c2cc(NC(=O)c4cccc(C(F)(F)F)c4)ccc2C)C3)n(C)n1,7.35,15.8,15.8,10.8,7.39%,inactive,0.418 µM (active),0.372 µM (active),0.833 µM (active),,,,,
CCc1cc(C(C)=NOCc2ccc(C3CCCCC3)c(C(F)(F)F)c2)ccc1CN1CC(C(=O)O)C1,6.45,69.4,41.3,11.3,19.7%,inactive,inactive,inactive,inactive,inactive,,,,
O=C(O)CCCCCC(=O)NN=C1CCCC1,101,,194,101,105%,inactive,inactive,inactive,inactive,inactive,,92.8,96.4,107
CCC[C@@H](C=O)NC(=O)[C@H](CC(C)C)NC(=O)[C@H](CC(C)C)NC(=O)OCc1ccccc1 (Cbz-Leu-Leu-[Nva]-aldehyde),4.86,6.49,7.93,3.3,7.12%,inactive,1.18 µM (active),1.32 µM (active),0.743 µM (active),,,,,
